A selection: hits, their analogues and other compounds. The true share with any hit is near 3.8%.
VDR inh: vitamin D3 receptor (human) inhibition. P11473. VDR-SRC2-3 peptide fluorescence polarization, 2 h. Potency, µM, most hits filed as inhibitors. 400,000 compounds, 0.93% hits. AID 504847
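Two reagent solutions held at 4 deg C in the dark were dispensed, compounds pinned at 23 nl, and the mixture incubated 2 h at room temperature. Read-out: fluorescence polarization of VDR–SRC2-3 peptide binding.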
Sfp PPTase inh: blocks B. subtilis Sfp PPTase activity; Q9F4F7; Biochemical Sfp PPTase activity, qHTS; Potency, µM, most hits filed as inhibitors; 310,000 compounds, 3.5% hits; AID 1490;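 further: the enzyme is Sfp with the accession as filed and its product quenches rhodamine fluorescence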
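Step 1, compound plus 15 nM Sfp-PPTase, 15 min, room temperature. Step 2, add rhodamine-CoA (5 uM) and BHQ-2-YbbR (12.5 uM). Step 3, read 525/598 nm fluorescence at 0 and 30 min.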
GCN5L2 inh: blocks human GCN5L2 histone acetyltransferase | Potency, µM (series often up to 58.9 µM), actives largely listed as inhibitors | 390,000 compounds, 0.21% hits | AID 504327 | Q92830 | GCN5L2 HAT assay, ThioGlo1 CoA-SH fluorescence
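Enzyme at 20nM final was mixed with library compounds for 15 min at room temperature. Peptide H3(1-25) at 75uM, acetyl-CoA at 70uM and ThioGlo1 at 50uM were then added. Plates were read immediately and after 20 min (Ex340nm/Em540nm).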
GLS inhibitor: glutaminase GLS (human) inhibition | O94925 | GLS enzymatic activity, qHTS titration | Potency, µM (doses to about 45.5 µM), usual class: inhibitors | 410,000 compounds, 0.21% hits
Target sequence (O94925 whole entry, looked up): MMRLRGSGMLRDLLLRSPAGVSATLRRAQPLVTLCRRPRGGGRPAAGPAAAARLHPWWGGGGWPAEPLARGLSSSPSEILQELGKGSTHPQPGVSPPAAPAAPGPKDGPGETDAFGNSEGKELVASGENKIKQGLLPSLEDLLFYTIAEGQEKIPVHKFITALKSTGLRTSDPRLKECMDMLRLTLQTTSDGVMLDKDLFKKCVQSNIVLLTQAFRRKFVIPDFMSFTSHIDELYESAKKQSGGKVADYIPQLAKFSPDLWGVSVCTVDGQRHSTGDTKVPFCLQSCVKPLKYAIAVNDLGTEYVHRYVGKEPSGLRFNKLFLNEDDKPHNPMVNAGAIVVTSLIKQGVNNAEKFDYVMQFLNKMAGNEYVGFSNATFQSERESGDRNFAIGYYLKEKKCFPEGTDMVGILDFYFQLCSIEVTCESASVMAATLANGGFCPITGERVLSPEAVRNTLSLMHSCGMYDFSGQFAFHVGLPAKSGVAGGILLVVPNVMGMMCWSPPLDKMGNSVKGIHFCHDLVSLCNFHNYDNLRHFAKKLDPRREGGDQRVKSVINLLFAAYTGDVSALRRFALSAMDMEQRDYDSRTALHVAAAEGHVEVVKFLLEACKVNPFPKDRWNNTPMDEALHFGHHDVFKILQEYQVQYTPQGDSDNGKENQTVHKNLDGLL
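hKGA in 45 mM KH2PO4 pH 8.2, 0.02% Tween-20 with pin-transferred compounds; 1 mM L-glutamine (stock) plus glutamate oxidase/HRP/Amplex Red coupling added. Fluorescence read initially and after 30 min at RT.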
TrxR1 inh: rat TrxR1 inhibition. Potency, µM (series often up to 114 µM), hits mostly inhibitors. recombinant rTrxR1, NADPH fluorescence consumption, selenite substrate. AID 588453. 390,000 compounds, 1% hits; further: nearly all actives have a fitted effect of over 65% in size
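Rat TrxR1 (90 nM in the dispensed reagent) was pre-reduced with 400 uM NADPH for 5 min at room temperature, then incubated with compound for 15 min. After 400 uM selenite was added, NADPH fluorescence (Ex 340/Em 450 nm) was followed for 8 min.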
TrxR1 substrate: is turned over as a substrate by rat TrxR1; O89049; purified TrxR1 substrate turnover, NADPH consumption readout; Potency, µM (series often up to 114 µM); 390,000 compounds, 0.01% hits; AID 588456; further: nearly all actives have a fitted effect of over 50% in size
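Rat TrxR1, dispensed at 90 nM, was prereduced with 400 uM NADPH (final) for 5 min at ~22 deg C, then incubated with compound 15 min before 400 uM selenite. A first-read NADPH fluorescence drop versus no-compound background flagged substrates.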
Hits are given with their value; - = inactive; ? = inconclusive; . = no result shown; ! = a repeat was not active. The call rests on the fitted dose curve; in most records, active means well fitted curve in the direction sought with a large enough effect; inconclusive means small, poorly fitted or top-dose-only effect, or another doubt; inactive means no such curve, though single readings can be large; an effect the other way counts as inactive or inconclusive.

SMILES | VDR inh | Sfp PPTase inh | GCN5L2 inh | GLS inhibitor | TrxR1 inh | TrxR1 substrate
O=C1/C(=C\c2ccco2)SC(=S)N1c1ccc(O)cc1 | - | 16µM | - | - | - | -
CCOC(=O)N1CCN(S(=O)(=O)c2cn(C)c(=O)n(C)c2=O)CC1 | - | - | - | - | - | -
CC(=O)S[C@H]1CC2=CC(=O)CC[C@@]2(C)[C@H]2CC[C@@]3(C)[C@H](CC[C@]34CCC(=O)O4)[C@@H]12 | - | - | - | . | . | .
CCOC(=O)/C(C#N)=C/c1c(Oc2cccc(C)c2)nc2ccccn2c1=O | - | - | - | - | - | -
CCOC(=O)c1[nH]c2c(c1C)C(=O)CC(c1ccco1)C2 (stereo not drawn) | - | 25µM | - | - | - | -
Cc1ccc(Sc2c([N+](=O)[O-])c(=O)n(C)c3ccccc23)cc1 | - | - | - | - | 2µM | -
CCCOC(=O)/C(=C\C=C\c1ccco1)NC(=O)c1ccccc1 | - | 50µM | ? | - | - | -
CCSC1C(=O)N(C)C(SCC)C(=O)N1C (stereo not drawn) | . | . | . | - | . | .
O=S1(=O)N=C(N/N=C/C=C/c2ccccc2)c2ccccc21 | - | - | - | - | - | -
Cc1ccc(S(=O)(=O)N2CCC(=O)N([C@H](COCc3cccc(C(F)(F)F)c3)Cc3ccccc3)CC2)cc1 | - | - | - | . | . | .
COc1ccc(OC)c(NC(=O)c2c(NCc3cccs3)sc3c2CCCCC3)c1 | - | . | - | - | ? | -
CC(/C=N/n1c(-c2cccnc2)n[nH]c1=S)=C\c1ccco1 | - | - | - | ? | ? | -
Cc1cc(C)n(CCc2nc(-c3ccc(C)o3)cs2)n1 | ? | 8.9µM | - | - | ? | -
COc1cc(NC2c3ncccc3C(=O)N2Cc2ccco2)cc(OC)c1 (stereo not drawn) | - | 45µM | - | - | - | -
Cc1c(C(=O)N2CCC(Cc3ccccc3)CC2)sc2ncnc(N3CCC(C)CC3)c12 | - | - | - | - | - | -
COCCN(C(=S)Nc1c(C)cc(C)cc1C)C(C)c1cccnc1 (stereo not drawn) | 45µM | 11µM | - | ? | - | -
Cc1ccccc1Oc1nc2c(C)cccn2c(=O)c1/C=C(\C#N)C(=O)NC1CCS(=O)(=O)C1 (stereo not drawn) | 40µM | - | - | ? | - | -
CC(=O)C1=C(C)NC(SCC(=O)c2cc(Cl)ccc2Cl)=C(C#N)C1c1ccco1 (stereo not drawn) | - | 35µM | - | - | ? | -
Cc1ccc2c(c1)N(CC(=O)NCCCc1ccccc1)C(=O)c1cccnc1O2 | - | - | 39.8µM | - | - | -
O=[N+]([O-])c1ccc(CNC2CCCc3ccccc32)cc1 (stereo not drawn) | - | 63µM | - | - | - | -
Cc1noc(C)c1-c1nccc(N(C)Cc2ccco2)n1 | 45µM | ? | - | . | . | .
Cc1ccc(N)cc1O | - | . | - | - | ? | -
Cc1ccc(S(=O)(=O)N2CCCCC2)cc1NC(=O)CNCc1ccco1 | - | 6.3µM | - | - | - | -
Cc1cn([C@H]2C[C@H](O)[C@@H](CNC/C=C/c3ccccc3[N+](=O)[O-])O2)c(=O)[nH]c1=O | . | . | . | - | . | .
O=C(O)C1=CCC=CC1C(=O)O (stereo not drawn) | . | . | . | 11µM | . | .
SMILES | VDR inh | Sfp PPTase inh | GCN5L2 inh | GLS inhibitor | TrxR1 inh | TrxR1 substrate
COc1ccc(CNC(=O)CN(c2ccccc2)S(=O)(=O)N(C)C)cc1 | 89µM! | - | - | - | - | -
CCCCNC(=O)C1(C)CCN1C(=O)c1ccc2c(c1)CCO2 (stereo not drawn) | . | . | . | - | . | .
CC(C)(C)c1ccc(O)c(O)c1 | - | . | - | ? | 22.4µM | -
O=C(CSc1ccc(Cl)cc1)NC1CCCC1 | - | - | - | - | - | -
C=CCNC(=O)C(C#N)c1nc2ccccc2nc1N1CCCCCC1 (stereo not drawn) | - | - | - | - | ? | -
CCOC(=O)c1cnc(SC2CCc3ccccc3C2=O)nc1N (stereo not drawn) | - | 56µM | - | - | - | -
O=C(O)c1ccccc1SC1CC(=O)N(c2ccccc2)C1=O (stereo not drawn) | - | 79.4µM | - | - | ? | -
O=C(N/N=C/C=C\c1ccco1)c1cccs1 | - | 22µM | ? | - | ? | -
CC(CCc1ccco1)NC(=O)c1cc2c(-c3ccccc3F)nn(C)c2s1 (stereo not drawn) | - | 45µM | - | - | - | -
CCOC(=O)C1C(=O)NC(SC)=C(C#N)C1c1ccccc1F (stereo not drawn) | - | - | - | - | - | -
COc1ccccc1NC(=O)C1=C(C)NC(SCC(=O)c2ccc(C)cc2)=C(C#N)C1c1ccco1 (stereo not drawn) | . | 45µM | - | . | . | .
CCOC(=O)c1c(NC(=O)c2cc(-c3ccc(Br)cc3)on2)sc(C)c1C | 79µM | . | - | - | - | -
N#CC(=C(/N)Sc1ccccc1N)/C(C#N)=C(\N)Sc1ccccc1N | . | 56µM | ? | . | . | .
CCCCO | - | - | - | - | . | .
CCOc1ccc(-c2nonc2NC(=O)COc2ccc(C)c(C)c2)cc1OCC | - | . | - | - | - | -
CCOC(=O)N1CCc2c(sc(NCc3sccc3C)c2C(=O)Nc2ccc(OC)cc2OC)C1 | - | . | - | - | - | -
O=S(=O)(Nc1nc2n(n1)C(c1ccccc1)C=C(c1ccc(Cl)cc1)N2)c1ccccc1 (stereo not drawn) | - | . | - | - | - | -
COc1cc(NC(=O)c2cc(-c3ccccc3)nc3c2cnn3C(C)C)cc(OC)c1OC | - | . | - | - | - | -
COCCNC(=O)Cn1cc(C(=S)N2CCCCC2)c2ccccc21 | - | - | - | - | - | -
Cc1cccc(C2=NN(c3ccccc3)[C@@H](C(=O)N3CCOC3=O)[C@@H]2c2ccc(F)cc2)c1 | - | - | 32µM | - | - | -
C=CCSc1nn2c(=O)c3ccccc3nc2s1 | - | - | - | - | - | -
Cc1ccc(Nc2c(-c3ccccc3O)nc3cc(C)ccn23)cc1 | - | . | 25.1µM | - | - | -
NC(=O)c1ccc(-n2c(CCC(=O)O)ccc2-c2cccs2)cc1 | - | - | ? | - | - | -
Cc1cccc(Nc2nc(-c3c(C)nc4ccccn34)cs2)c1 | - | 50µM | - | - | - | -
CC(O)CNc1nc2c(c(=O)n(Cc3ccc(Br)cc3)c(=O)n2C)n1C (stereo not drawn) | - | - | - | 20µM | - | -
CCOc1ccc(S(=O)(=O)Nc2ccc(C(=O)N(CC)CC(=O)NCc3cccs3)cc2)cc1 | . | . | . | - | . | .
COc1cc(C=Nc2ccccc2C(=O)Nc2ccccc2)cc(OC)c1OC | - | - | - | - | 22.4µM | -
